What was measured:
Conditions in all cases: concentration: 1 μM, replicates: in singlicate; n = 1
LYN = test system: LYN
LZK = test system: T1, LZK
T1 construct: gene MAP3K13

MAK = test system: MAK
MAP3K15 = test system: MAP3K15
MAP3K1 = test system: MAP3K1
MAP3K2 = test system: MAP3K2
MAP3K3 = test system: MAP3K3
MAP3K4 = test system: MAP3K4
MAP4K2 = test system: MAP4K2
MAP4K3 = test system: MAP4K3
MAP4K4 = test system: MAP4K4
MAP4K5 = test system: MAP4K5
MAPKAPK2 = test system: MAPKAPK2
MAPKAPK5 = test system: MAPKAPK5
MARK1 = test system: MARK1
MARK2 = test system: MARK2
MARK3 = test system: MARK3
MARK4 = test system: MARK4
MAST1 = test system: MAST1
MEK1 = test system: T2, MEK1
T2 construct: gene MAP2K1
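Also: KINOMEscan kinase panel screen.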

Q: Which results are given for COc1ccccc1CNC(=O)c1cc(C(=O)c2ccccc2C)c[nH]1 [GSK364507]?
A: %Inh (LYN): 0%; %Inh (LZK): 0%; %Inh (MAK): 7%; %Inh (MAP3K15): 3%; %Inh (MAP3K1): 6%; %Inh (MAP3K2): 15%; %Inh (MAP3K3): 0%; %Inh (MAP3K4): 32%; %Inh (MAP4K2): 0%; %Inh (MAP4K3): 0%; %Inh (MAP4K4): 6%; %Inh (MAP4K5): 0%; %Inh (MAPKAPK2): 26%; %Inh (MAPKAPK5): 0%; %Inh (MARK1): 89%; %Inh (MARK2): 0%; %Inh (MARK3): 0%; %Inh (MARK4): 50%; %Inh (MAST1): 0%; %Inh (MEK1): 0%

Q: Which results are given for Cc1cccc(-c2nc(-c3ccc(S(C)(=O)=O)cc3)sc2-c2ccnc(NCCc3ccccc3)c2)c1?
A: %Inh (LYN): 5%; %Inh (LZK): 2%; %Inh (MAK): 0%; %Inh (MAP3K15): 10%; %Inh (MAP3K1): 0%; %Inh (MAP3K2): 0%; %Inh (MAP3K3): 0%; %Inh (MAP3K4): 16%; %Inh (MAP4K2): 15%; %Inh (MAP4K3): 0%; %Inh (MAP4K4): 0%; %Inh (MAP4K5): 0%; %Inh (MAPKAPK2): 0%; %Inh (MAPKAPK5): 0%; %Inh (MARK1): 0%; %Inh (MARK2): 11%; %Inh (MARK3): 0%; %Inh (MARK4): 0%; %Inh (MAST1): 0%; %Inh (MEK1): 0%

Q: What does the source list for NC(=O)c1nnc2ccccc2c1N?
A: %Inh (LYN): 5%; %Inh (LZK): 0%; %Inh (MAK): 23%; %Inh (MAP3K15): 30%; %Inh (MAP3K1): 28%; %Inh (MAP3K2): 31%; %Inh (MAP3K3): 34%; %Inh (MAP3K4): 15%; %Inh (MAP4K2): 20%; %Inh (MAP4K3): 4%; %Inh (MAP4K4): 12%; %Inh (MAP4K5): 11%; %Inh (MAPKAPK2): 0%; %Inh (MAPKAPK5): 0%; %Inh (MARK1): 12%; %Inh (MARK2): 0%; %Inh (MARK3): 0%; %Inh (MARK4): 19%; %Inh (MAST1): 1%; %Inh (MEK1): 40%

Q: For Cc1ccc(C(=O)Nc2ccc(Nc3ccnc4cc(-c5ccccn5)ccc34)cc2O)cc1.Cl [GW440146], which “%Inh” value (LYN) is on record?
A: 44%

Q: What about the “%Inh” value (LZK) of the same compound?
A: 10%

Q: What about the “%Inh” value (MAK) of the same compound?
A: 25%

Q: What about the “%Inh” value (MAP3K15) of the same compound?
A: 21%

Q: And the “%Inh” value (MAP3K1)?
A: 3%

Q: What about the “%Inh” value (MAP3K2) of the same compound?
A: 0%

Q: And the “%Inh” value (MAP3K3)?
A: 0%

Q: What about the “%Inh” value (MAP3K4) of the same compound?
A: 25%

Q: And the “%Inh” value (MAP4K2)?
A: 0%

Q: What about the “%Inh” value (MAP4K3) of the same compound?
A: 0%

Q: What about the “%Inh” value (MAP4K4) of the same compound?
A: 0%

Q: What about the “%Inh” value (MAP4K5) of the same compound?
A: 70%

Q: And the “%Inh” value (MAPKAPK2)?
A: 18%

Q: What about the “%Inh” value (MAPKAPK5) of the same compound?
A: 0%

Q: What about the “%Inh” value (MARK1) of the same compound?
A: 0%

Q: And the “%Inh” value (MARK2)?
A: 0%

Q: And the “%Inh” value (MARK3)?
A: 2%

Q: What about the “%Inh” value (MARK4) of the same compound?
A: 4%

Q: What about the “%Inh” value (MAST1) of the same compound?
A: 0%

Q: What about the “%Inh” value (MEK1) of the same compound?
A: 0%
